According to ChEMBL document CHEMBL4513216, “Probing the Open Global Health Chemical Diversity Library for Multistage-Active Starting Points for Next-Generation Antimalarials” (ACS Infect Dis, 2020):
In all, about 69,000 compounds went through this assay and about 8,600 (12%) showed an effect of 50% or more. The sample holds strong results, similar compounds and a random draw of the others, so the mix is not that of the screen.

system: Plasmodium berghei; test: Screen against P. berghei liver stage (PbLuc), transformed with Luciferase, at 10uM; assay type: functional, HepG2; details: tested at 10 uM

Structure (SMILES)	INHIBITION [%]
Cc1ccccc1OC1CCN(C(=O)c2c[nH]c(=O)[nH]c2=O)CC1	60.4
Cn1nc(COc2cccnc2)c2c1CCN(CC1CC1)C2	61.1
CCOC1CCCN(C(=O)c2cnc3c(cnn3C3CCCC3)c2)C1 (stereo not drawn)	24
O=C(c1scc2c1OCCO2)N1CCOC(Cc2cccc(F)c2)C1 (stereo not drawn)	-22
Cc1ncc2c(n1)CN(Cc1nc(C)c(C)o1)CC2	38
CCN1C(=O)C2(CCOCC2)c2cc(NC(=O)c3cnccn3)ccc21	-28.8
Cc1noc([C@@H]2CC[C@@H]3[C@@H](CCN3S(C)(=O)=O)O2)n1	-10.3
CN(C)c1ncccc1CNC(=O)N1CCCC1CN1CCCCC1 (stereo not drawn)	11.6
CCCn1cc(S(=O)(=O)N[C@H]2CN(C(C)=O)C[C@@H]2C2CC2)cn1	24.2
O=C(C1CCCO1)N1CCc2ncnc(NC3CCC3)c2CC1 (stereo not drawn)	-29.5
O=C(CN(CC(O)c1ccc(F)cc1)C1CC1)NC(C1CC1)C1CC1 (stereo not drawn)	45.7
O=C(Nc1ccccc1)[C@H]1C[C@H]2CN(S(=O)(=O)C3CC3)C[C@@H]1O2	30.3
Cc1cccc(C(=O)N2CCCC(Cc3cncc4ccccc34)C2)n1 (stereo not drawn)	-22.6
CCC(C)(C)NC(=O)c1ncn2c1CN(C)S(=O)(=O)c1ccccc1-2	47.4
CCN1CCN(c2nc3cn(-c4cnn(CC)c4)c(=O)c-3c[nH]2)CC1	36.6
Cn1cc(S(=O)(=O)N(CC(F)(F)F)C2CC2)cc1C(N)=O	-29.2
CC(=O)c1ccc(N2CCC3(CCC(=O)N(CCCO)C3)CC2)nc1	30.9
CC(=O)Nn1ccc2c(nnc3c(-c4ccccc4)cnn32)c1=O	58.5
COc1ccc(CC(=O)N2CCCCC2Cn2cccn2)cc1OC (stereo not drawn)	0.79
Cc1ccc(NCCCNc2nccc(-c3cn(C)nc3C)n2)nc1	51.2
Cc1ncc2c(n1)CCCC2NC(=O)c1cnn(Cc2ccccc2)c1 (stereo not drawn)	26.4
Cc1cccc(CN2CCC3(CCCN(C(=O)c4ccoc4)C3)C2=O)n1 (stereo not drawn)	-3.52
CCOCC1CN(Cc2csc(C)n2)Cc2nccn2C1 (stereo not drawn)	1.9

Structure (SMILES)	INHIBITION [%]
CCCc1n[nH]cc1C(=O)NCC1COc2cc(OC)ccc2C1 (stereo not drawn)	-3.83
CC(C)C(=O)N1CCC(Cc2nccnc2Nc2ccccn2)CC1	23.4
N#Cc1ccc(OCCn2cccn2)cc1	15.7
O=C1CC(NCc2ccncc2)CN1Cc1cccc(F)c1 (stereo not drawn)	63.5
O=C(NCc1cccs1)C1CNCC12CCOCC2 (stereo not drawn)	-30.1
CC(=O)N1CCC2(CC1)CCN(S(=O)(=O)c1ccccc1)C2	-18.4
CN1CCc2nc(C3CCCN(S(=O)(=O)c4ccccc4)C3)ncc2C1 (stereo not drawn)	29.85
Cc1nnc(NC(=O)CN2CCc3c(nc(C4CC4)n3C)C2)s1	14.4
CC1c2ccsc2CCN1Cc1cc2c(cc1O)OCO2 (stereo not drawn)	18.2
O=C(C1CCC1)N1C2CCC(O)(CC2)C1CN1CCOCC1 (stereo not drawn)	16.2
CN(C)c1cc(C(=O)N2CCCCCC2)ccn1	5.308
CC(CO)NC(=O)c1ccc(NCc2ccccc2)cc1 (stereo not drawn)	19.8
O=C1[C@H]2CN(C3CCOCC3)C[C@H]2CN1Cc1ccncc1	-2.46
Cc1ccc(CN(CCCn2ccnc2)Cc2[nH]cnc2C)s1	9.93
CSc1ncc(C(=O)N2CCN(c3ccccc3C)CC2C)cn1 (stereo not drawn)	44.8
Cc1ccc(CNC2CCCc3c2cnn3Cc2ccccc2)s1 (stereo not drawn)	60.9
Cc1nc(CN2C(=O)CCC23CCN(Cc2cccn2C)CC3)cs1	29.3
CCn1ncnc1C(C)NC(=O)C1CCN(C(C)C)CC1 (stereo not drawn)	-1.64
COCc1n[nH]c2c1CN(C(=O)c1ccncc1)C2	21.6
CC(=O)N1N=C(c2cccs2)OC1C(=O)Nc1ccc(C(C)C)cc1 (stereo not drawn)	6.55
CC(C)NC(=O)N1CCCCC1c1nnc2n1CCNC2 (stereo not drawn)	54.9
CCN(CC1CCCO1)C(=O)Nc1cccc(N2CCOCC2)c1 (stereo not drawn)	54.4
CC(=O)NC[C@]1(O)CCN(C(=O)c2ccc3c(c2)CCC3)C[C@H]1O	14.5

Structure (SMILES)	INHIBITION [%]
O=C([C@@H]1C[C@@H]2CCN(C3CCOCC3)C[C@@H]2O1)N1CCOCC1	-9.26
CN(Cc1ccc2c(c1)OCO2)C(=O)c1ccc(C2CCCNC2)cc1 (stereo not drawn)	-26.5
CC1CN(CCOc2cccc(C#N)c2)CCN1Cc1nccn1C (stereo not drawn)	-3.2
O=C(NCCCO)c1nc(-c2ccc3cc[nH]c3c2)no1	-108
O=C(c1cccnc1)N1CCN(CC2CC2)c2ncccc2C1	-18.4
O=C(C1CC=CC1)N1CCC2(CCN(Cc3cccc(F)c3)CC2)C1	59.8
Cc1cnn(CC2CCCN2C(=O)c2cc(Cl)ccc2F)c1 (stereo not drawn)	22.9
CC(C)c1n[nH]c(C2CN(C(=O)c3cnccn3)CCO2)n1 (stereo not drawn)	48.4
COCCN(Cc1sccc1C)C(=O)c1c(O)cccc1F	-15.6
COc1ccc(CC(=O)NCC(O)c2sccc2C)cc1OC (stereo not drawn)	53.8
O=C(C1CCOCC1)N1CCc2ncnc(-c3ccccc3)c2CC1	-28.8
Cn1ncnc1CNc1ccc2c(c1)N(C(=O)OC(C)(C)C)CCC2	52.4
CC1(C(=O)NC2CCCC2)CN(c2cnccn2)CCO1 (stereo not drawn)	12.3
Cn1nc(Cn2cccn2)c2c1CN(Cc1ccoc1)C2	20.1
CC(C)[C@H]1CN(Cc2nccn2C)C[C@@H]1NC(=O)CCS(C)(=O)=O	12.9
Cc1cccc(N2CCOC(C(=O)O)C2)c1 (stereo not drawn)	14.7
CCn1ncc(CN(C)C(=O)c2ccn(C)n2)c1C	30
Cc1ccc(NCc2cncc3c2CCN(C(=O)C2CC=CC2)C3)nn1	-25
CC(=O)Nc1ccc(CC(=O)N2CC(S(=O)(=O)C3CCCCC3)C2)cc1	13.1
Cc1noc2nc3c(c(C(=O)/N=c4\[nH]nc(C(C)C)s4)c12)CCC3	38
Cn1nc(C2CCNC2)c2c(C(=O)NCC(F)(F)F)cc(C3CC3)nc21 (stereo not drawn)	47.4
Cc1cc(Cl)ccc1-n1ncc(C(=O)N(C)CCc2ccccn2)c1N	29.3
CC(C)NC(=O)[C@@]12CCO[C@@H]1CCN(Cc1ccco1)C2	60.3

Structure (SMILES)	INHIBITION [%]
Cc1nc2c(c(=O)[nH]1)CCN(C(=O)c1cccc3nccnc13)C2	46
COc1cc(Cl)ccc1CNC(=O)N(C)C(C)CS(C)(=O)=O (stereo not drawn)	61
COc1cccc(CNC(=O)CCC2=Nc3ccccc3S(=O)(=O)N2)c1	57
CCO[C@@H]1CO[C@@]2(CCCN(Cc3scnc3C)C2)C1	5.14
Cc1c(C(=O)NC2=NCCS2)cnn1-c1ccc(Br)cc1	-156
Cc1cc(CN2CCN(C(=O)NCc3c(C)noc3C)CC2)on1	44.3
CC(C)[C@@H]1CN(CCOc2ccc(Cl)cc2)C[C@H]1NS(C)(=O)=O	14.6
O=c1[nH]c2c(c(=O)n1C1CCCCC1)CCC2Nc1ccccc1Cl (stereo not drawn)	80.5
N[C@H]1CN(CCOc2ccc(F)cc2)C[C@@H]1C1CC1	27.6
CCc1n[nH]c(C2CN(C(=O)c3ncoc3CC)CCO2)n1 (stereo not drawn)	-19.9
CC(C)c1noc(CN(Cc2cccs2)C2CC2)n1	41.8
COC(=O)[C@H](C)NC(=O)Cn1ccc2ccc(F)cc21	50.8
CS(=O)(=O)N1CCC2(CCN(C(=O)c3cccnc3)CC2)C1	58.8
O=C(Nc1nc2c(s1)CN(S(=O)(=O)C1CC1)CC2)c1ccc(Cl)s1	73.3
Cc1csc(N2CCN(CC(=O)Nc3cc(C)nn3C)CC2C)n1 (stereo not drawn)	12.96
CCOCCOc1ccc(S(=O)(=O)N2CCc3c(nc[nH]c3=O)C2)cc1	5.05
Cc1ccsc1CNC(=O)c1ccc2c(c1)CCC(=O)N2	-20.8
CC(C)c1nc(C2CCCN2Cc2nccn2CC(F)(F)F)no1 (stereo not drawn)	26.4
CNC(=O)C1CCCN(c2nc3c(-c4ccccc4)csc3c(=O)[nH]2)C1 (stereo not drawn)	11.6
Cc1cc(C)n(-c2cncc(NCCNC(=O)C(C)(C)C)n2)n1	34.9
Cc1cc(-c2ccc(=O)n(CCNC(=O)C3CC3)n2)c(C)o1	-21.2
CS(=O)(=O)N[C@@H]1COC[C@@H]2CN(Cc3ccoc3)C[C@@H]21	15.4
Cc1cc(CCC(N)=O)cc(C2CCCN2Cc2cnc(C)nc2)n1 (stereo not drawn)	52

Structure (SMILES)	INHIBITION [%]
CCc1ncncc1C(=O)N1CCCC(n2nc(C)nc2C)C1 (stereo not drawn)	-31.8
Cc1cnc(CNS(=O)(=O)CCC2CCCO2)o1 (stereo not drawn)	57.7
CC(C)C(CNC(=O)CCn1cncn1)N1CCc2ccccc2C1 (stereo not drawn)	60.5
Cn1nnc2c1CCN(Cc1ccccn1)C2COCc1ccccc1 (stereo not drawn)	21.3
CCOCC(=O)N1CCC2(CC1)COC(COCc1ccccn1)C2 (stereo not drawn)	-13
Cc1oc(C)c(C(=O)N2CCN(Cc3cscn3)CC2)c1C	-63.3
Cc1cccc(OCCC(=O)N2CCN(CC(=O)NC3CC3)CC2)c1C	33.8
CCNC(=O)N1CCC(NC(=O)NCCc2cccc(C)c2)C1 (stereo not drawn)	77.7
CCS(=O)(=O)N1CCC2(CCCN(Cc3cc(OC)ccc3F)C2)C1 (stereo not drawn)	-14
Cn1cc(N2C(=O)CC[C@@H]3[C@H]2CCN3CCc2ccccc2)cn1	17.4
COCCN1CCN(C=C2NN=C(c3occc3C)O2)CC1	43.4
Cc1nc(C2CCCN(C(=O)c3scnc3C)C2)no1 (stereo not drawn)	18.1
Cc1cccc(NC(=O)c2sccc2C)n1	-52.1
CNC(=O)c1ccc(CN(C(C)C)C(C)C)o1	47.9
CCS(=O)(=O)N1CCN(Cc2cccnc2)c2nc(C)ccc2C1	38.1
CC(C)CN1CCC(N2CCC(C(=O)N(C)C)CC2)CC1	18.6
CCNC(=O)c1ccc2c(c1)nc1n2CCN(C(C)C)C1	-17.2
CCC[C@H]1CN(S(C)(=O)=O)C[C@@H]1NC(=O)Cc1ccc(F)cc1C	30.3
CCOC(=O)NCCC(=O)NCc1ccc(Oc2cccc(F)c2)nc1	35.5
COCCCNC(=O)c1cc(C(C)C)nc(N2CCCC2)n1	-23.8
Cc1ccc(OCC(=O)N2CCCC(n3nc(C)nc3C)C2)cc1 (stereo not drawn)	25.1
